# In the library only some 5.8% were active in any assay of this set; here they are far more common.
# KB-3-1 tox = KB-3-1 parental cell cytotoxicity; KB-3-1 viability, CellTiter-Glo ATP luminescence, 72 h; actives 1.4% (n = 400,000); Potency, µM (doses to about 46.1 µM), most hits filed as cytotoxic; AID 1347075; also: nearly all actives have a fitted effect of over 60% in size
#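 Luminescent ATP read-out (CellTiter-Glo) measures survival of drug-naive KB-3-1 cells after 72 h compound exposure at 37 °C. Titration series was screened from lowest to highest concentration, with DMSO vehicle plates as background controls.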
# PINK1 expr mod = PINK1 expression modulation; Potency, µM (highest dose often 76.6 µM), most hits filed as activators; PINK1 immunofluorescence, high-content cytometry, 24 h; AID 624263; actives 0.2% (n = 410,000); active = well fitted activation curve with a large enough effect; inconclusive = small, poorly fitted or top-dose-only effect; cell line not stated here; also: nearly all actives have a fitted effect of over 65% in size
#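 PINK1 protein, normally rapidly degraded, was detected by immunofluorescence after 24 hour compound treatment of a stable cell line. Titration data (5 concentrations) came from laser-scanning cytometry, with CCCP-treated wells as controls.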
# SW480 rerep = DNA re-replication induction in SW480 cells; actives 1.8% (n = 340,000); SW480 DNA re-replication, Hoechst DNA content imaging, 48 h; Potency, µM (titrated, usually from 46.1 µM), hits mostly activators; AID 624297; also: nearly all actives have a fitted effect of over 55% in size
#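 First, 250 cells per well were seeded. Next, compound or vehicle (23 nL) was pinned in, plates sat 48 hr at 37 C. Finally Hoechst was added for 40 min before fluorescence scanning.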
# MCF10A rerep = DNA re-replication induction in MCF 10a cells. MCF 10A DNA re-replication, Hoechst nuclear intensity, 48 h. Potency, µM (doses to about 46.1 µM), most hits filed as activators. actives 2.9% (n = 350,000); also: nearly all actives have a fitted effect of over 50% in size
# KB-V1 cytotox = KB-V1 MDR subline cytotoxicity | KB-V1 MDR cells viability, CellTiter-Glo, 72 h | Potency, µM (highest dose often 46.1 µM), hits mostly cytotoxic | actives 3.4% (n = 400,000); also: nearly all actives have a fitted effect of over 60% in size
#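 Following 72 h at 37 degrees C with compound, KB-V1 cell viability was read by CellTiter-Glo luminescence, medium being phenol-red-free DMEM plus 10% FBS; concentration-response parameters came from normalized, curve-fitted qHTS data.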
# 12-LOX inh = inhibitors of human 12S-lipoxygenase ALOX12; actives 1.1% (n = 580,000); P18054; Potency, µM (titrated, usually from 108 µM), hits mostly inhibitors; AID 1671190; purified 12hLO, xylenol orange hydroperoxide absorbance
# Target sequence (P18054 whole entry, looked up): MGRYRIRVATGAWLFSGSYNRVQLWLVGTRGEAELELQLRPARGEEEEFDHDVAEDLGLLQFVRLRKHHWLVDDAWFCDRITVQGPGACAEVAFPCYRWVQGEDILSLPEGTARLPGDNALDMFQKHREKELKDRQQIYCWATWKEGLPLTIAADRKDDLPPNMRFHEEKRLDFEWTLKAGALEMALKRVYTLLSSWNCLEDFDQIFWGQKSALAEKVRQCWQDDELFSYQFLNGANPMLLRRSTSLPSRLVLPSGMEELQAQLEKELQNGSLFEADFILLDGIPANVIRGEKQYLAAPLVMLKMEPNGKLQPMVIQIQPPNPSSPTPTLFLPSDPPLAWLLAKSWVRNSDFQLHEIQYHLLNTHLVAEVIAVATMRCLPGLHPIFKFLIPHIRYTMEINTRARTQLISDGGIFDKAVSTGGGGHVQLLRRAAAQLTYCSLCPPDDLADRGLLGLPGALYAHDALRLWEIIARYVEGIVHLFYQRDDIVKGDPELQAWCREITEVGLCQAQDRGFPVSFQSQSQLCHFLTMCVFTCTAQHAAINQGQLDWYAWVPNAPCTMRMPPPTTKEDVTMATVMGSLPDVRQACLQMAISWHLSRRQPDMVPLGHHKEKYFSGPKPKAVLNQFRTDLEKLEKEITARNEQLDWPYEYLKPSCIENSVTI
#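 Purified human 12hLO at 150 nM in 25 mM Hepes, 0.01% Triton X-100, pH 7.0, preincubated 15 min at room temperature with compound. Reaction started with 40 uM arachidonic acid, 30 min at room temperature. Hydroperoxide measured by Fe-xylenol orange, 573/405 nm absorbance ratio.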
# A number is an active result; - = inactive; ? = inconclusive; . = no result given; ! = a repeat was not active; [ ] = remark or other dose. Unless noted, calls follow the shape of the dose curve; as a rule, active = well fitted curve in the direction sought with a large enough effect; inconclusive = small, poorly fitted or top-dose-only effect, or another doubt; inactive = no such curve, though single readings can be large; an effect the other way counts as inactive or inconclusive.
SMILES,KB-3-1 tox,PINK1 expr mod,SW480 rerep,MCF10A rerep,KB-V1 cytotox,12-LOX inh
Cn1cc([N+](=O)[O-])c(C(=O)Nc2sc3c(c2C#N)CCC3)n1,?,-,?,3.7µM,?,-
CCc1ccc(-n2c(SCc3ccccc3F)nc3[nH]ncc3c2=O)cc1,?,-,.,.,?,?
COC(=O)c1ccc(NC(=O)C(NC(=O)c2ccccc2)C(C)C)c(C)c1 (stereo unspecified),.,.,.,.,.,-
O=C(NCCc1c[nH]c2ccccc12)c1cc(F)ccc1F,.,.,.,.,.,-
COc1ccc(C(C(=O)NC2CCCCC2)N(C(=O)CCl)c2ccc(Cl)cc2)cc1 (stereo unspecified),5.8µM,-,?,?,?,.
Cc1ccc(-c2cc(C(=O)OC(C)C(=O)NC(=O)NC3CCCC3)c3ccccc3n2)o1 (stereo unspecified),.,.,.,.,.,4µM
COc1cccc(/C=C/c2nc3ccccc3o2)c1OC(C)C,.,.,.,.,.,-
CCN(CC)S(=O)(=O)c1cccc(C(=O)/C=C2/N(C)c3ccccc3C2(C)C)c1,-,-,21µM,18µM,-,-
Cc1nnc2n(-c3ccccc3)c(=O)c3c4c(sc3n12)CC(C)CC4 (stereo unspecified),-,-,-,-,8.2µM,-
COC1=C(Br)C(=O)c2ncccc2C1=O,?,-,2.9µM,5.2µM,?,25µM
O=C(O)CN(CCN(CC(=O)O)CC(=O)O)CCN(CC(=O)O)CC(=O)O,.,.,24µM!,-[0.169 µM],.,-
O=C(Cc1cccc(C(F)(F)F)c1)NC1CCN(Cc2ccccc2)CC1,.,.,.,.,.,-
COc1ccc2c(c1)cc(C(=O)Nc1ccc(F)cc1)n2C,.,.,.,.,.,-
Nc1[nH]c(C(=O)c2ccc(Br)cc2)c(-c2ccc(Br)cc2)c1C(=O)NCCc1c[nH]c2ccccc12,?,-,.,.,21µM,-
O=C(O)C1(c2cccc(Cl)c2)CC1,.,.,.,.,.,-
CC(Cn1cccn1)NC(=O)N1CCN(Cc2cccs2)CC1 (stereo unspecified),.,.,.,.,.,-
CSC1=C(C#N)C(C)C2=C(CC(C)(C)CC2=O)N1 (stereo unspecified),?,-,-,-,23µM,-
O=c1c2c(-c3cccs3)csc2nc(CN2CCOCC2)n1CCOc1ccccc1Cl,.,.,.,.,.,-
Nc1cc(Cl)ccc1Sc1ccccc1,.,.,.,.,.,-
CCCC(=O)Nc1nn(CC)c2nc3ccc(C)cc3cc12,-,-,?,?,-,-
Cc1nc2ccccc2c(C)c1CC(=O)NC(C)(C)C,.,.,.,.,.,-
Cc1cccc(CN2CCCN(S(=O)(=O)c3ccccc3)CCC(=O)NCC2)c1,.,.,.,.,.,-
COc1ccc(CCNC(=O)c2coc(=O)c(Br)c2)cc1,?,-,?,5.8µM,-,-
CCN(CC)c1cc(C)c2cc(NC(=O)/C=C/c3ccccc3Cl)ccc2n1,13µM,-,.,.,-,?
Cc1onc(-c2c(Cl)cccc2Cl)c1C(=O)N1CCc2ccccc2C1,-,-,-,-,21µM,-
SMILES,KB-3-1 tox,PINK1 expr mod,SW480 rerep,MCF10A rerep,KB-V1 cytotox,12-LOX inh
O=C(/C=C1\NC2(CCCC2)Cc2ccccc21)C(=O)N/N=C/c1ccc(O)c(O)c1,?,-,?,?,?,35.5µM
COc1cccc(CNC(=O)c2cccc(S(=O)(=O)N3CCN(C)CC3)c2)c1,-,-,-,-,?,39.8µM
Cc1cccc(N=C2NC(=O)/C(=C/c3cccn3C)S2)c1,?,-,?,?,5.8µM,-
CN(C)/C=N/c1ncc(C(=O)c2ccc(-c3ccccc3)cc2)s1,-,-,-,9.2µM,12µM,-
N=C1SCC(=O)N1c1ncc(Cc2ccccc2Cl)s1,-,-,?,18µM,-,-
CC1(C)CCCC(C)(C#CCN2CCCCC2c2cccnc2)O1 (stereo unspecified),.,.,.,.,.,-
CCOC(=O)C1CCCN(Cc2cc(Br)c(OC)cc2OC)C1 (stereo unspecified),-,-,-,-,10µM,?
O=C(c1ccc(N2C(=O)c3ccccc3C2=O)cc1)N1CCCCC1,-,-,-,-,-,-
O=C(Nc1cc(S(=O)(=O)N2CCCCC2)ccc1O)c1ccccc1NS(=O)(=O)c1ccc(F)cc1,-,?,-,?,-,?
Cc1ccc(CN2C(=O)N/C(=C\c3cccn3-c3cccc(C(=O)O)c3)C2=O)cc1,-,-,-,-,-,?
O=C(CSCc1ccc(Cl)cc1)Nc1ccc(S(=O)(=O)N2CCCCCC2)cc1,-,-,-,-,?,-
Cc1sc2ncnc(N3CCC(C(=O)N(C)CC(=O)Nc4ccc(Cl)c(C(F)(F)F)c4)CC3)c2c1C,21µM,-,-,?,-,-
O=C(NCc1ccco1)c1cccc2c1C(=O)c1ccc(/C=C/c3ccccc3)cc1S2(=O)=O,?,-,?,9.2µM,-,?
CCOc1cccc2cc(C(=O)/C=C/c3ccc(C)cc3)c(=O)oc12,.,.,.,.,.,-
O=C(N/N=C/c1sc(=O)[nH]c1-[n+]1ccc2ccccc2c1)c1ccccc1[O-],8.2µM,-,-,-,?,-
Nc1[nH]n2c(=O)c3c(nc2c1N=Nc1ccc(Cl)cc1)CCCC3,?,-,-,-,?,-
COC(=O)CCC(=O)OC1(C)C(=O)C2=CN(Cc3ccccc3)C(c3ccc(OC)cc3)=CC2=C(Br)C1=O (stereo unspecified),-,-,-,-,-,?
CCOc1ccc2c(c1)-c1c(ssc1=S)C(C)(C)N2C(=O)c1ccco1,?,-,16.4µM,4.11µM,?,?
O=C(Nc1ccc2c(c1)OCCO2)c1ccccc1Cl,-,-,.,.,-,-
CCCOc1ccc(OCCNC2CCCC2)cc1,-,-,-,?,23µM,?
Cc1ccc(C)c(N2CCN(S(=O)(=O)c3c(C)noc3/C=C/N(C)C)CC2)c1,?,-,-,21µM,?,-
CCn1c(=O)cc(SCC(=O)NCc2ccc(C)cc2)c2ccccc21,?,-,-,?,?,-
CCN(c1ccc(N=Cc2c(O)n(Cc3ccc(OC)cc3)c(=O)c3ccccc23)cc1)C(C)C,-,-,?,7.3µM,-,-
COc1nc(-c2ccc(C)cc2)ccc1-c1noc(-c2cccnc2)n1,-,-,-,21µM,-,-
CC(=O)c1c(C)[nH]c(C(=O)c2cc3cc(Br)ccc3o2)c1C,.,.,.,.,.,-
Cc1nn(Cc2ccc(Cl)cc2)c(C)c1NC(=O)c1cc(C(C)C)on1,-,-,-,?,-,-

# From PubChem
